Measurements taken from PubChem BioAssay (NCI).
This is part of a sample that, as a whole, favours compounds with a hit. Of some 83,000 tested, about 20% had one in any assay.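 Single-dose data. Exposure time 48 hours. Values below 10 considered active.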 The source made the active and inactive calls.

Key:
Assay in all cases: NCI-60 one-dose screen, 48 h (100 = growth as untreated, 0 = no growth, -100 = all killed)
Conditions in all cases: 10 µM unless noted
SR leukemia = tested on: SR leukemia
RPMI-8226 leukemia = tested on: RPMI-8226 leukemia
OVCAR-8 ovarian = tested on: OVCAR-8 ovarian
OVCAR-5 ovarian = tested on: OVCAR-5 ovarian
OVCAR-4 ovarian = tested on: OVCAR-4 ovarian
SK-OV-3 ovarian = tested on: SK-OV-3 ovarian
OVCAR-3 ovarian = tested on: OVCAR-3 ovarian
HS 578T breast = tested on: HS 578T breast
NCI/ADR-RES ovarian = tested on: NCI/ADR-RES ovarian
T-47D breast = tested on: T-47D breast
BT-549 breast = tested on: BT-549 breast
MDA-MB-435 melanoma = tested on: MDA-MB-435 melanoma
SW-620 colon = tested on: SW-620 colon
MCF7 breast = tested on: MCF7 breast
HCT-116 colon = tested on: HCT-116 colon
HCC-2998 colon = tested on: HCC-2998 colon
KM12 colon = tested on: KM12 colon
IGROV1 ovarian = tested on: IGROV1 ovarian

Measured: growth

Cc1cc(N2CCN(CCNc3ccnc4cc(Cl)ccc34)CC2)nc(N2CCOCC2)n1
active: SR leukemia 3.62%
inactive: RPMI-8226 leukemia 35.3% | OVCAR-8 ovarian 74.1% | OVCAR-5 ovarian 92.9% | OVCAR-4 ovarian 53.8% | SK-OV-3 ovarian 85.2% | OVCAR-3 ovarian 73.1% | HS 578T breast 85.8% | NCI/ADR-RES ovarian 66.1% | T-47D breast 55.9% | BT-549 breast 74.2% | MDA-MB-435 melanoma 80.1% | SW-620 colon 79.4% | MCF7 breast 53.3% | HCT-116 colon 38.5% | HCC-2998 colon 37.4% | KM12 colon 76.6%

CCn1cc(C(=O)NNC(=S)Nc2ccc(C)cc2)c(=O)c2ccc(C)nc21
inactive: SR leukemia 104% | RPMI-8226 leukemia 98.9% | OVCAR-8 ovarian 95.6% | OVCAR-5 ovarian 107% | OVCAR-4 ovarian 102% | SK-OV-3 ovarian 106% | OVCAR-3 ovarian 103% | HS 578T breast 95.8% | NCI/ADR-RES ovarian 95.6% | T-47D breast 88.1% | BT-549 breast 97.1% | MDA-MB-435 melanoma 101% | SW-620 colon 99.2% | MCF7 breast 97.2% | HCT-116 colon 93% | HCC-2998 colon 92.7% | KM12 colon 103%

O=S(=O)(Nc1cc(Cl)ccc1Cl)c1ccc(-c2cnc(C3CC3)o2)cc1
inactive: SR leukemia 16.5% | RPMI-8226 leukemia 31% | OVCAR-8 ovarian 56.2% | OVCAR-5 ovarian 72.1% | OVCAR-4 ovarian 52.5% | SK-OV-3 ovarian 52% | NCI/ADR-RES ovarian 26% | T-47D breast 28.7% | BT-549 breast 40.5% | SW-620 colon 21% | MCF7 breast 12.9% | HCT-116 colon 21.5% | HCC-2998 colon 67.4% | KM12 colon 24%
active: OVCAR-3 ovarian 5.34% | HS 578T breast -2.43% | MDA-MB-435 melanoma -12%

CCSc1nc2scc(C)c2c(=O)[nH]1
inactive: SR leukemia 101% | RPMI-8226 leukemia 101% | OVCAR-8 ovarian 99.3% | OVCAR-5 ovarian 99.8% | OVCAR-4 ovarian 96.7% | SK-OV-3 ovarian 98.5% | OVCAR-3 ovarian 107% | HS 578T breast 95.5% | NCI/ADR-RES ovarian 102% | T-47D breast 101% | BT-549 breast 96.8% | MDA-MB-435 melanoma 105% | SW-620 colon 104% | HCT-116 colon 101% | HCC-2998 colon 106% | KM12 colon 103%

Clc1ccc(/C=N\N=C\c2ccc(Cl)c(Cl)c2)cc1Cl
inactive: SR leukemia 103% | RPMI-8226 leukemia 102% | OVCAR-8 ovarian 85.7% | OVCAR-5 ovarian 66.9% | OVCAR-4 ovarian 97.9% | SK-OV-3 ovarian 87.4% | OVCAR-3 ovarian 119% | HS 578T breast 106% | NCI/ADR-RES ovarian 77.3% | T-47D breast 90.3% | BT-549 breast 74.2% | MDA-MB-435 melanoma 101% | SW-620 colon 53.8% | MCF7 breast 72.8% | HCT-116 colon 53.3% | HCC-2998 colon 96.1% | KM12 colon 101%

NC(Cc1ccc(O)c([N+](=O)[O-])c1)C(=O)O (centres undefined)
inactive: SR leukemia 89.1% | RPMI-8226 leukemia 95% | OVCAR-8 ovarian 103% | OVCAR-5 ovarian 107% | OVCAR-4 ovarian 95.2% | SK-OV-3 ovarian 115% | OVCAR-3 ovarian 105% | HS 578T breast 98.4% | NCI/ADR-RES ovarian 99% | T-47D breast 103% | BT-549 breast 96.9% | MDA-MB-435 melanoma 112% | SW-620 colon 104% | MCF7 breast 98% | HCT-116 colon 98.5% | HCC-2998 colon 99.6% | KM12 colon 103%

Cn1ccnc1C(=O)/C=C/c1ccc(CC(=O)Nc2cc(C(F)(F)F)cc(C(F)(F)F)c2)cc1
inactive: SR leukemia 39.4% | RPMI-8226 leukemia 55% | OVCAR-8 ovarian 41% | OVCAR-5 ovarian 83.8% | OVCAR-4 ovarian 78.8% | SK-OV-3 ovarian 109% | OVCAR-3 ovarian 62.6% | HS 578T breast 66.6% | T-47D breast 52.1% | BT-549 breast 80.3% | MDA-MB-435 melanoma 68.5% | SW-620 colon 70.5% | MCF7 breast 30.8% | HCT-116 colon 51.6% | HCC-2998 colon 83.6% | KM12 colon 63%

CCN(CC)CCn1c2ccc(O)cc2c2sc3cc(O)ccc3c(=O)c21
active: SR leukemia 5.78% | MCF7 breast 8.08%
inactive: RPMI-8226 leukemia 28.3% | OVCAR-8 ovarian 31.4% | OVCAR-5 ovarian 54% | OVCAR-4 ovarian 46.6% | SK-OV-3 ovarian 48.7% | IGROV1 ovarian 15.4% | OVCAR-3 ovarian 41% | HS 578T breast 64.5% | T-47D breast 50.4% | BT-549 breast 62.1% | MDA-MB-435 melanoma 40.5% | SW-620 colon 15.5% | HCT-116 colon 12.1% | HCC-2998 colon 42.3% | KM12 colon 29.4%
